Measured values: the supplement of paper PMC10849652
About 7,900 targets were measured; listed, in parts, are those with a hit and a random draw of the rest. About 0.6% of all pairs of compound and target were hits. Unmarked numbers belong to inactive results.

Tests used:
Experiment in all cases: log2 fold change, soluble protein after heating vs DMSO (PISA); higher = thermal stabilisation; K562 cells, 10 uM, 30 min; active = over 0.2 and 3.5 SD of the protein, either way, in both replicates (recomputed)
[1] = compound: CC[C@@H]1C(=O)N(C)c2cnc(Nc3ccc(C(=O)NC4CCN(C)CC4)cc3OC)nc2N1C1CCCC1
How it was run: (§1)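 K562 cells (2×10^6 cells/mL) were treated with 10 μM compound for 30 min, and aliquots were heated for 3 min over 48°C-58°C. Pooled aliquots were extracted in PBS with 0.5% NP-40 at 4°C, and the supernatant after 21,000xg for 90 min was measured by TMTpro 16plex LC-MS/MS with channel sums equalised. Reported thermal stability, relative to control samples and from duplicates, is a log2 fold change.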

volasertib = compound: CC[C@@H]1C(=O)N(C)c2cnc(Nc3ccc(C(=O)N[C@H]4CC[C@H](N5CCN(CC6CC6)CC5)CC4)cc3OC)nc2N1C(C)C [volasertib]
How it was run: as §1

[2] = compound: CC[C@H](C)N1C=C(C2=C(C=C(C=C21)C3=CN=C(C=C3)N4CCNCC4)C(=O)NCC5=C(C=C(NC5=O)C)C)C
How it was run: as §1

epoxomicin = compound: CC[C@H](C)[C@@H](C(=O)N[C@@H]([C@@H](C)O)C(=O)N[C@@H](CC(C)C)C(=O)[C@]1(CO1)C)NC(=O)[C@H]([C@@H](C)CC)N(C)C(=O)C [epoxomicin]
How it was run: as §1

[3] = compound: CCn1c(C(=O)N(C2CC2)C2CC2)cc2c3c(ncn3C)c(Nc3cc(C)n(C)n3)nc21
How it was run: as §1

[4] = compound: CCn1cc(-c2ccnc3[nH]c(-c4cccc(CN(C)C)c4)cc23)c(-c2ccc(NC(=O)N(C)C)cc2)n1
How it was run: as §1

[5] = compound: CN(C)CC(=O)Nc1ccc2[nH]c(=O)c3ccccc3c2c1
How it was run: as §1

rosiglitazone = compound: CN(CCOC1=CC=C(C=C1)C[C@H]2C(=O)NC(=O)S2)C3=CC=CC=N3 (racemic) [rosiglitazone]
How it was run: as §1

[6] = compound: CN1C2=C(C3=C1C(=O)N(N=C3)CC4=CC(=CC=C4)N)SC(=C2)S(=O)C
How it was run: as §1

[7] = compound: CN1CCC(CNc2ccc3ncc(-c4cccc(OC(F)(F)F)c4)n3n2)CC1
How it was run: as §1

UniProt Q8NBX0, sequence (Q8NBX0 whole entry, looked up): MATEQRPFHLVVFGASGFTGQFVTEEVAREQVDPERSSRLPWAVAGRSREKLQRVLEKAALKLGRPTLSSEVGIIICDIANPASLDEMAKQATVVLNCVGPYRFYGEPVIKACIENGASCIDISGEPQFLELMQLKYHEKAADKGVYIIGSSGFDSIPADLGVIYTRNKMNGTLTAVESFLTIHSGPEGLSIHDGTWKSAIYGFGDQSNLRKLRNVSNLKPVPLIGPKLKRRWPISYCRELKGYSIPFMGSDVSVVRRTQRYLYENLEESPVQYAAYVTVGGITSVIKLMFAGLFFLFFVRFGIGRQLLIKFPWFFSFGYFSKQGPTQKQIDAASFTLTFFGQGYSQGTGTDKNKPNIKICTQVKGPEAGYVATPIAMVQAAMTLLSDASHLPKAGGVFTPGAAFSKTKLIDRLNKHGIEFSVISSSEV
UniProt Q92878, sequence (Q92878 whole entry, looked up): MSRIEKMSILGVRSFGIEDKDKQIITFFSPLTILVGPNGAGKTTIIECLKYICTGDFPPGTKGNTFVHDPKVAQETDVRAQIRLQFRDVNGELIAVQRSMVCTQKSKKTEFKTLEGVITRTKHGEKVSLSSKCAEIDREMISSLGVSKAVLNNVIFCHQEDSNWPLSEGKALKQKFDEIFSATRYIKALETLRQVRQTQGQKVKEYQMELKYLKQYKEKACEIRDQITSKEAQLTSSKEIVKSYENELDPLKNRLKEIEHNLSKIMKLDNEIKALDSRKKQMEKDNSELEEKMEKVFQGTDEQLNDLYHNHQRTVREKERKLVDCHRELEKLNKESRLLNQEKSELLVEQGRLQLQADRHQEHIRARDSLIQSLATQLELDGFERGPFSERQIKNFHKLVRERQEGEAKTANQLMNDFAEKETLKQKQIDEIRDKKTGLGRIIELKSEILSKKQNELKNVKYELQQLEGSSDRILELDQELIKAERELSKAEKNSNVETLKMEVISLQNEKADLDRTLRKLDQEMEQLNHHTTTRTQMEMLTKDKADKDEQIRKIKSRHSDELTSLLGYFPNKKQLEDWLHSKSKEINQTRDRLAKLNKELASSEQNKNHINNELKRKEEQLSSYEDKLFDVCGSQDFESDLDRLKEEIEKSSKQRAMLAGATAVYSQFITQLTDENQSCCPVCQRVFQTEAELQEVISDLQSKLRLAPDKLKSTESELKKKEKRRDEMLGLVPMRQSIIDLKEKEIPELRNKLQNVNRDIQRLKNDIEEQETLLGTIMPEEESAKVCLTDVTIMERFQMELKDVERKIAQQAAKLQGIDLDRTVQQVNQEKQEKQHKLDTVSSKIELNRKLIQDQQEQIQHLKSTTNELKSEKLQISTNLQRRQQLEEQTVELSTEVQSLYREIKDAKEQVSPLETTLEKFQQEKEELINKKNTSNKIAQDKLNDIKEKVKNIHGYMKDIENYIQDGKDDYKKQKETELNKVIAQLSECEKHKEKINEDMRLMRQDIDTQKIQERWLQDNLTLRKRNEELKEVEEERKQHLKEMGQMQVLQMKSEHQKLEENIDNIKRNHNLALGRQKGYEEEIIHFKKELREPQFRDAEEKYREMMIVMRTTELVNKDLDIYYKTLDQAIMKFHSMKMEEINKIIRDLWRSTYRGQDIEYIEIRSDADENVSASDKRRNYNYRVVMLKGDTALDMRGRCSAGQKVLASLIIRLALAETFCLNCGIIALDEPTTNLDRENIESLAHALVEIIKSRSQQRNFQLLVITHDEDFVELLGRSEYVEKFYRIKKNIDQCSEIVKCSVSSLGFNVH
UniProt Q96EV2, sequence (Q96EV2 whole entry, looked up): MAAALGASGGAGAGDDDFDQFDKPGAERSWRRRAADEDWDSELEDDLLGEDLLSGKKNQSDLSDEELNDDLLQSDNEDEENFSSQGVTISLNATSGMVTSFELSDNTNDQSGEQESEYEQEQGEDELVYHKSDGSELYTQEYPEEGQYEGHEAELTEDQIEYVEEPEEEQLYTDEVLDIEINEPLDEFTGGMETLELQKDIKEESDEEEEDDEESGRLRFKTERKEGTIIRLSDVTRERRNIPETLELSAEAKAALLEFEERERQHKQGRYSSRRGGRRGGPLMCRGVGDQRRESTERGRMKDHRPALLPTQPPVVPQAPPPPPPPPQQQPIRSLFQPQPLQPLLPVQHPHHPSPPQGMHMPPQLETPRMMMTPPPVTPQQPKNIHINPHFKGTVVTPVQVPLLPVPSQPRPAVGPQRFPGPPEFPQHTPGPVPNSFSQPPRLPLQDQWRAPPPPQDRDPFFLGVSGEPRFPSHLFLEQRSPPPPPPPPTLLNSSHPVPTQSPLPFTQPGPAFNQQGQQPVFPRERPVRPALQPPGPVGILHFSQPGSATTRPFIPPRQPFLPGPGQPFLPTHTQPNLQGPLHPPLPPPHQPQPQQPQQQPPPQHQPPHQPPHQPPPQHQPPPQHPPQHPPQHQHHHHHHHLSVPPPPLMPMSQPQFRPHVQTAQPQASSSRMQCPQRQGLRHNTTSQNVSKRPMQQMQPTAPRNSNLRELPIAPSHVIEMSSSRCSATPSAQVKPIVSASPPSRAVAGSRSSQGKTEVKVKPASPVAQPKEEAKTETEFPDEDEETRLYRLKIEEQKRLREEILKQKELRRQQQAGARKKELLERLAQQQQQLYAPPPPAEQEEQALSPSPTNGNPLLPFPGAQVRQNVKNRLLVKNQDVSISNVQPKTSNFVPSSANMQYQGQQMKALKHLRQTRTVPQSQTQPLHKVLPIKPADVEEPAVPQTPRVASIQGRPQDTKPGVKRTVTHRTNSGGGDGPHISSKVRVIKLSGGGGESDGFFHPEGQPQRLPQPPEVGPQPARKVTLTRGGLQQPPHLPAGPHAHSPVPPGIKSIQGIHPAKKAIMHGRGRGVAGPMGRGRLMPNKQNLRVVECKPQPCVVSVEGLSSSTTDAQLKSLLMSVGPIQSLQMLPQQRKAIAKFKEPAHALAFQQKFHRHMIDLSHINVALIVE
UniProt Q9NRX5, sequence (Q9NRX5 whole entry, looked up): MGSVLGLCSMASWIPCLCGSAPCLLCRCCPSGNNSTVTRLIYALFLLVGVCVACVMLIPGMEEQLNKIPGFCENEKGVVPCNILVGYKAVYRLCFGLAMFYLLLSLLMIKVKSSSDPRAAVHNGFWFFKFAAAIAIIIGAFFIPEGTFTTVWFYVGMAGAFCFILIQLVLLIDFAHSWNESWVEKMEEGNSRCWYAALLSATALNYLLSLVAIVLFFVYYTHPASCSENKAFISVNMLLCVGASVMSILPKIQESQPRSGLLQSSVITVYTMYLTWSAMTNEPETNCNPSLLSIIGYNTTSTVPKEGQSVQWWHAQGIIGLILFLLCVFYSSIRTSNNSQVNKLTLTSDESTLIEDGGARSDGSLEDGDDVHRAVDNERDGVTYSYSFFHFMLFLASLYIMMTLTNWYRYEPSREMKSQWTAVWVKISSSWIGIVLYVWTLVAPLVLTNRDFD
UniProt O43665, sequence (O43665 whole entry, looked up): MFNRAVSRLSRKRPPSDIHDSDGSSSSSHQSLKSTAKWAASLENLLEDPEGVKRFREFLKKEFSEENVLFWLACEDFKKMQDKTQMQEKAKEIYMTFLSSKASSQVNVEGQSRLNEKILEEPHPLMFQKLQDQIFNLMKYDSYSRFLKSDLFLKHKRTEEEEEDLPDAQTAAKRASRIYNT

Row | Target | log2 fold change [1] | log2 fold change (volasertib) | log2 fold change [2] | log2 fold change (epoxomicin) | log2 fold change [3] | log2 fold change [4] | log2 fold change [5] | log2 fold change (rosiglitazone) | log2 fold change [6] | log2 fold change [7]
1 | SCCPDH (UniProt Q8NBX0) | 0.083 | 0.158 | -0.06 | -0.024 | 0.008 | -0.07 | 0.039 | 0.022 | -0.194 | 0.216
2 | RBM33 (UniProt Q96EV2) | -0.101 | -0.105 | 0.035 | 0.022 | 0.012 | -0.005 | -0.025 | -0.024 | 0.023 | 0.004
3 | RAD50 isoform 2 (UniProt Q92878) | -0.069 | -0.228 (active) | 0.041 | 0.041 | -0.012 | -0.001 | 0.025 | 0.031 | -0.03 | -0.074
4 | SERINC1 (UniProt Q9NRX5) | 0.001 | 0.025 | -0.223 | -0.034 | 0.019 | – | -0.023 | -0.051 | -0.194 | –
5 | RGS10 (UniProt O43665) | -0.097 | -0.205 (active) | -0.043 | 0.101 | -0.025 | 0.011 | 0.078 | 0.011 | -0.111 | -0.016
